Bioassay records (PubChem BioAssay)
The list is not random: actives were taken first. Their share in the collection is about 2.3%.
FUS suppressor: qHTS for Suppressors of FUS Proteinopathy: Primary screen using FUS-linked yeast assay. S. cerevisiae FUS-expressing, growth rescue, OD600, 24 h. Potency, µM (titrated, usually from 76.6 µM), most hits filed as activators. 390,000 compounds, 0.24% hits;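 further: potency means the concentration at half of the fitted maximal effect; plate controls were DMSO vehicle for no effect and reference control for full effect; nearly all actives have a fitted effect of over 55% in size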
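Yeast expressing FUS under galactose induction, OD 0.005 in 2% galactose medium; compounds in a dilution series, 24 h at 30C. Growth rescue by absorbance at 600 nm; CP55940 positive control, DMSO negative.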
Giardia killer: Small Molecules that selectively kill Giardia lamblia: qHTS; activity change, % at 7.66 µM, hits read low; 340,000 compounds, 0.15% hits; Giardia lamblia trophozoite viability; AID 540267, 2011; in the data active means activity change below about -80%; inconclusive means between about -30% and that limit;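 further: parasites exposed to compound for two days anaerobically before the ATP read; on the % scale 0 is the no-effect control and ±100 the full control effect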
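Giardia lamblia trophozoites (100 cells/well) were incubated with compounds for 48 h at 37 deg C under anaerobic conditions. Viability was read as ATP content by one-step luminescence after 15-30 min at room temperature.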
ELG1 DNA repair: qHTS screen for small molecules that inhibit ELG1-dependent DNA repair in human embryonic kidney (HEK293T) cells expressing luciferase-tagged ELG1. HEK293T ELG1-luciferase reporter, luminescence, 16 h; DNA damage induced by 5-fluorouridine. Potency, µM (series often up to 46.1 µM), inactives show top-dose activity change, negative = inhibition, usual class: inhibitors. 330,000 compounds, 2.3% hits. AID 504467, 2011; further: potency means the concentration at half of the fitted maximal effect; on the % scale 0 is the no-effect control and ±100 the full control effect; nearly all actives have a fitted effect of over 55% in size
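HEK293T cells expressing luciferase-tagged ELG1 (2,000/well) received 5-Fluorouridine plus compound or DMSO for 16 hr at 37 °C. Luciferase was read by ONE-Glo luminescence after 30 min at room temperature.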
TRPV1 ag: HTS Assay for Compounds that Act as Agonists of the Vanilloid Receptor 1; activation, % at 8.33 µM; TRPV1-expressing cells, Fluo-8 calcium influx, agonist mode; AID 540275, 2011; 320,000 compounds, 0.19% hits; in the data active means activation above about 80%; inconclusive means between about 30% and that limit; further: 0% is about no effect
Target sequence (Q8NER1 whole entry, looked up): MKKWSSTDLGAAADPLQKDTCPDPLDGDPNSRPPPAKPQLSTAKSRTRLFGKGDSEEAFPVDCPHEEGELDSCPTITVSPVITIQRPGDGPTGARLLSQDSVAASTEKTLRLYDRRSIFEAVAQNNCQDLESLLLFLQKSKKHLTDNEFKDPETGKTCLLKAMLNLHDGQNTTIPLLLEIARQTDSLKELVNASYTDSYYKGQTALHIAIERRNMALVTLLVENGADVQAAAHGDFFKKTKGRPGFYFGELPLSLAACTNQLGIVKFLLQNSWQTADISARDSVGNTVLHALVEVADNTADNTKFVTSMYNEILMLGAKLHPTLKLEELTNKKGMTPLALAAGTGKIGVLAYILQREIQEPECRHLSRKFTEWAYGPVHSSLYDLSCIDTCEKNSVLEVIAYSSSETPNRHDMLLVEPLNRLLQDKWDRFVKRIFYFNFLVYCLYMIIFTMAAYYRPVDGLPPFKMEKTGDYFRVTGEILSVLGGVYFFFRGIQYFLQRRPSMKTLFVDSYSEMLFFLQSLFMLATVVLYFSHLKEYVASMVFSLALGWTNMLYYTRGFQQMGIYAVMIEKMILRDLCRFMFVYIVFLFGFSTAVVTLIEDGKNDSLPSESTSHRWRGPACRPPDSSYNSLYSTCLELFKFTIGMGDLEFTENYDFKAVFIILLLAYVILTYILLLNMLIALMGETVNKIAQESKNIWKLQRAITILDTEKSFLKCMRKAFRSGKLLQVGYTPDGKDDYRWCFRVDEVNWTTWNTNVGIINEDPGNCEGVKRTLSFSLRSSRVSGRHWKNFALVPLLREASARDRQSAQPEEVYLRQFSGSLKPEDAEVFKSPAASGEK
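Cells expressing TRPV1 were dye-loaded with Fluo-8 and read kinetically: 10 s baseline, 3 min after compound (agonist portion), then 2 min after EC20 capsaicin (allosteric enhancer portion). Calcium-bound dye fluorescence at 480/520 nm.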
TRPV1 PAM: HTS Assay for Compounds that Act as Potentiators of the Vanilloid Receptor 1; TRPV1-expressing cells, Fluo-8 calcium influx, capsaicin EC20 potentiation; potentiation, % at 8.33 µM; AID 540277, 2011; Transient receptor potential cation channel subfamily V member 1 (Homo sapiens), Q8NER1; 320,000 compounds, 0.02% hits; in the data active means potentiation above about 80%; inconclusive means between about 30% and that limit; further: 0% is about no effect
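Fluo-8 calcium influx in TRPV1-expressing cells, kinetic read (ex 480/em 520 nm). Compound added and read 3 min for agonist activity, followed by capsaicin at EC20 final and 2 min further read for enhancement.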
Numbers without * were called inactive; i = inactive; ? = inconclusive; · = no result given. Unless noted, the call rests on the fitted dose curve; in most records, active means well fitted curve in the direction sought with a large enough effect; inconclusive means small, poorly fitted or top-dose-only effect, or another doubt; inactive means no such curve, though single readings can be large; an effect the other way counts as inactive or inconclusive.

SMILES	FUS suppressor	Giardia killer	ELG1 DNA repair	TRPV1 ag	TRPV1 PAM
COc1cc(C#Cc2c(-c3cncn3C)n(C)c3ccc(-c4cc(OC)c(OC)c(OC)c4)cc23)cc(OC)c1	?	?	5.17µM*	·	·
COc1cc(C(C(=O)NC2CCCCC2)N(Cc2cccs2)C(=O)Cc2c[nH]c3ccccc23)cc(OC)c1OC (stereo not drawn)	i	-4.5	14.6µM*	0.8	0.5
COc1cc(OC)cc(C(=O)N[C@H](C(=O)Nc2nc(-c3cc(OC)ccc3OC)cs2)C(C)C)c1	i	0.0	20.6µM*	1.1	1.2
CCOc1ccccc1CNC(=O)Cn1ncn2nc(-c3cccs3)cc2c1=O	i	·	·	·	·
O=C(Nc1ccccc1)c1ccc2nc(-c3ccco3)c(-c3ccco3)nc2c1	i	3.5	9.2µM*	-5.5	2.1
COc1ccc(CN2CCN(S(=O)(=O)c3ccc(NC(C)=O)cc3)CC2)cc1OC	i	23.3	-22.9%	-2.6	1.4
Cc1ccc2nc(-c3ccc(Cl)c(NC(=O)COc4ccc(C(C)C)cc4)c3)oc2c1	i	·	·	·	·
CCN(CC)S(=O)(=O)c1ccc(N2CCOCC2)c(NC(=O)Cc2ccccc2F)c1	?	-3.7	18.4µM*	12.4	-7.9
COc1ccc(NC(=O)Nc2ccc3c(c2)C(=O)N([C@H](C)CO)C[C@H](C)[C@@H](CN(C)S(=O)(=O)c2ccccc2)O3)cc1	?	-8.5	0.0%	·	·
Cc1ccc(C(C)NC(=S)NCc2ccc(F)cc2)cc1C (stereo not drawn)	i	-18.6	1.1%	80.1*	1.1
O=C(Cc1ccc(-n2c(=O)c3ccccc3n(Cc3ccc(F)cc3)c2=O)cc1)NCC1CCCO1 (stereo not drawn)	i	12.2	10.3µM*	-8.8	1.1
CCOC(=O)C1=C(c2ccccc2)Nc2ncnn2C1c1ccc(C(=O)O)cc1 (stereo not drawn)	i	8.8	0.0%	-0.9	3.3
CCCC(=O)N1CCN(c2ccc(NC(=O)c3ccc([N+](=O)[O-])o3)cc2)CC1	i	-81.6*	?	-1.3	-3.6
CCc1ccc(C(=O)COC(=O)c2cc([N+](=O)[O-])ccc2NCCO)cc1	i	-8.0	14.6µM*	1.3	5.7
O=C1c2cc(S(=O)(=O)N3CCOCC3)ccc2-c2ccc(S(=O)(=O)N3CCOCC3)cc21	·	-7.9	·	·	·
COc1ccc(-c2csc3nc(-c4ccccc4C)oc(=O)c23)cc1OC	i	·	·	·	·
C#CC(=O)N(c1ccc(OC)cc1OC)C(C(=O)NC1CCCC1)c1cccs1 (stereo not drawn)	i	46.2	1.1%	2.5	0.3
Cc1nc(CS(=O)(=O)c2ccc(Cl)cc2)cc(Sc2ccc(Cl)cc2)n1	i	-9.8	20.6µM*	-1.1	-0.2
COc1ccc(C2CC(c3c(-c4ccccc4)c4cc(Cl)ccc4[nH]c3=O)=NN2S(C)(=O)=O)cc1 (stereo not drawn)	i	-12.8	?	9.5	-14.7
COc1ccc(Cl)cc1Nc1sc(C(=O)c2ccccc2)c(N)c1C(=O)Nc1ccccc1	i	·	·	·	·
COc1ccc(-c2nc(-c3cccs3)c(-c3cccs3)[nH]2)cc1OC	i	-11.3	20.6µM*	0.0	7.6
CC(C)[C@H](/C=C/C[Si](C)(C)C)[C@H](C)C(O)/C=C/CCCOC(=O)C(C)(C)C (stereo partly drawn)	·	-1.9	·	·	·
O=c1c2c(nc3c(-c4ccc(Cl)cc4)c[nH]n13)CCCC2	i	-7.4	10.3µM*	27.5	-11.5
Cc1cc(C)c(NC(=O)CCn2c(=O)c3cccn3c3ccccc32)c(C)c1	i	·	·	·	·
COC(=O)C1CN(Cc2ccccc2)CCS(=O)(=O)N1Cc1cn(Cc2ccccc2Br)nn1 (stereo not drawn)	14.1µM*	·	·	·	·
SMILES	FUS suppressor	Giardia killer	ELG1 DNA repair	TRPV1 ag	TRPV1 PAM
Clc1ccc(CN2CCN(N=Cc3ccncc3)CC2)cc1	i	·	·	·	·
O=S(=O)(Nc1ccc(-c2ccc(N3CCCCCC3)nn2)cc1)c1cccc(C(F)(F)F)c1	i	·	·	·	·
COc1ccc(OC)c(NC(=O)Nc2ccc(O)c3ccccc23)c1	28.2µM*	32.0	·	·	·
O=C(CCS(=O)(=O)c1cccs1)Nc1ccc(C(=O)NCc2ccc(F)cc2)cc1	i	25.1	-17.7%	-5.7	2.0
O=C(c1ccco1)N(CCCN1CCOCC1)c1nc(-c2ccc(F)cc2)cs1	i	9.4	9.2µM*	?	-15.2
Cn1nnnc1Sc1ncnc2scc(-c3ccc(Cl)cc3)c12	i	7.3	16.4µM*	4.0	-2.0
COCCN(C(=O)Cc1cccs1)C(C(=O)NCc1ccc(OC)cc1)c1ccc(C)cc1 (stereo not drawn)	i	-5.6	?	24.4	-11.0
C=CCn1c(SCc2nc3c(c(=O)[nH]c(=O)n3CCCC)n2CCC)nnc1-c1ccccc1	i	18.2	18.4µM*	5.6	0.0
CCOC(=O)c1scc(-c2ccccc2)c1S(=O)(=O)N1CCN(c2ccc(Cl)cc2)CC1	i	·	·	·	·
CCN(CC)S(=O)(=O)c1ccc(N2CCOCC2)c(NC(=O)Cc2cccc3ccccc23)c1	·	10.0	7.31µM*	5.9	-3.0
Cc1nn(C)c2c1c(C(F)(F)F)cc(=O)n2C(C)C(=O)N1CCN(c2ccccc2)CC1 (stereo not drawn)	i	·	·	·	·
CCCCn1c(=O)[nH]c(=O)c2c1nc(CN1C(=O)c3ccccc3S1(=O)=O)n2CCC	i	-28.3	?	1.7	-5.9
Cc1cc(C)c(O)c(-c2cc(C(=O)Nc3ccc(S(=O)(=O)N4CCOCC4)cc3)[nH]n2)c1	?	-9.4	20.6µM*	-0.1	11.1
O=C(Nc1ccc([N+](=O)[O-])cc1)N1CCCCCC1	i	16.0	?	19.4	-20.1
CCc1nc(-c2ccc(OC)c(OC)c2)cc2cc(OC)c(OC)cc12	i	1.8	25.9µM*	-3.3	-0.1
Cc1cc(C)c2c(=O)cc(C(=O)Nc3ccc(C)c(Cl)c3)oc2c1	i	·	·	·	·
CC(NC(=O)c1ccccc1NC(=O)c1ccccc1)C(=O)N1CCOCC1 (stereo not drawn)	·	-2.4	-7.7%	80.2*	7.1
COc1cccc2[nH]c3c(N4CCN(Cc5ccc6c(c5)OCO6)CC4)ncnc3c12	·	·	23.1µM*	-7.0	4.5
COC(=O)c1ccsc1NC(=O)CN1CCN(Cc2ccc3c(c2)OCO3)CC1	i	5.8	5.17µM*	-1.6	1.6
CCN(CC)CCCN1C(=O)C2=C(C1=O)C1N(C)c3ccccc3[C@@]13C[C@@H](CO)N(C(=O)CCC(=O)OC)C3=N2 (stereo partly drawn)	i	·	·	·	·
CCOc1ccccc1NC(=O)Cn1c(=O)n(-c2ccc(Cl)cc2)c(=O)c2oc3ccccc3c21	i	·	·	·	·
Cc1cccc(Nc2nc(-c3ccccc3)c(C(=O)Nc3cccnc3)s2)c1	i	-9.2	13µM*	15.5	-4.4
CCOc1ccc(C2=NNC(c3cccs3)=Nc3ccc(OC)cc32)cc1	17.8µM*	3.1	?	?	-8.6
COc1ccccc1NC(=O)CN1CCC(n2nnc3cc(F)ccc32)CC1	i	20.7	20.6µM*	9.2	3.5
